FLuc counter: counter-screen for miR-21 project: firefly luciferase inhibitors or activators; P08659; purified FLuc, Km substrates, luminescence inhibition; Potency, µM (series often up to 57.5 µM), for inactives: top-dose activity change, negative = inhibition, actives largely listed as inhibitors; 360,000 tested, 6.9% active;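 further: plate controls were vehicle for no effect and reference inhibitor for full effect; nearly all actives have a fitted effect of over 55% in size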
Target sequence (P08659 whole entry, looked up): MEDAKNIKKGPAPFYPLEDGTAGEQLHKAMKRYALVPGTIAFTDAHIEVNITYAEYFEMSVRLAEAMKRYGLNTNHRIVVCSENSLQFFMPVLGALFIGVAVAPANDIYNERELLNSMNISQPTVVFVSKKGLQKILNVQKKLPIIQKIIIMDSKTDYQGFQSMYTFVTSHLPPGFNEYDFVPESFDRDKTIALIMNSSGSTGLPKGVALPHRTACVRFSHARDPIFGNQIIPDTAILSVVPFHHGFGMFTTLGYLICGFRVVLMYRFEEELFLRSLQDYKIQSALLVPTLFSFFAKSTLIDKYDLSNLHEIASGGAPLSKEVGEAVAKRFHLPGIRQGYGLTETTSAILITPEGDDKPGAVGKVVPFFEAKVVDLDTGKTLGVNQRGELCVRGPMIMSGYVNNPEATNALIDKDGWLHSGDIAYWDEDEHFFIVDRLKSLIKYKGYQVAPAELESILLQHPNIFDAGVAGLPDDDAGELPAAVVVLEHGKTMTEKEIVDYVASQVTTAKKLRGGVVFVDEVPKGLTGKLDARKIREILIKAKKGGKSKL
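Purified P. pyralis luciferase (10nM final) with 10uM D-luciferin and 10uM ATP (Km levels) in 50mM Tris acetate pH 7.5, 10mM Mg acetate, 0.01% Tween-20, 0.05% BSA; qHTS 6-point titration, ~60 µM downward; luminescence read.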
SMN2 splice up: increases expression of the SMN2 splice variant; 210,000 tested, 2.8% active; Potency, µM (top dose mostly 46.1 µM), inactives show top-dose activity change, positive = activation, most hits filed as activators; HEK293 SMN2-luciferase splicing reporter, luminescence, 30-36 h; AID 1458; further: % of control where 0% means no effect; nearly all actives have a fitted effect of over 55% in size
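HEK293 cells carry an SMN2 minigene-luciferase reporter in which exon 7 inclusion puts luciferase in frame. Cells were seeded at 2000 cells/well, attached for 10-12 hours, then exposed to compounds for 30-36 hours at 37C before ONE-Glo luminescence.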
Rab9 prom act: Rab9 promoter activation; Huh7 Rab9 promoter-luciferase reporter, luminescence, 24 h; AID 485297; 320,000 tested, 2.8% active; Potency, µM (series often up to 9.22 µM), for inactives: top-dose activation, negative = inhibition, most hits filed as activators; further: % of control where 0% means no effect; nearly all actives have a fitted effect of over 60% in size
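Cells were plated at 1500 per well in reduced-serum medium with 10% FBS and left 2 h. Compound in DMSO was then added for 24 h at 37 °C. Reporter signal was read by luminescence after 10 min with luciferase detection reagent.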
NPC1 promoter act: NPC1 promoter activation | Potency, µM (highest dose often 9.22 µM), for inactives: at the top dose activation, actives largely listed as activators | Huh7 NPC1 promoter luciferase reporter, 24 h | 320,000 tested, 2.4% active; further: % of control where 0% means no effect; nearly all actives have a fitted effect of over 60% in size
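Luminescence from an NPC1 promoter-driven luciferase reporter in stably transfected Huh7 cells was measured after 24 h compound treatment at 37 °C, followed by 10 min ambient incubation with luciferase detection reagent.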
ELG1 genotoxic: genotoxicity induction in ELG1-luciferase HEK293T cells; Potency, µM (top dose mostly 46 µM), inactives show at the top dose activity change, positive = activation, most hits filed as activators; 330,000 tested, 1.3% active; HEK293T ELG1-luciferase reporter, luminescence, 16 h; further: % of control where 0% means no effect; nearly all actives have a fitted effect of over 60% in size
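HEK293T cells expressing luciferase-tagged ELG1 were treated with compound or DMSO for 16 hr at 37°C. Luciferase activity was then read after 30 min with ONE-Glo at room temperature; rising signal flags genetic stress.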
An asterisk follows results filed as active; ? = inconclusive; . = not tested or not shown; [ ] = dose if it differs, or a comment. A selection: hits, their analogues and other compounds. The true share with any hit is near 7.4%. The call rests on the fitted dose curve; in most records, active means well fitted curve in the direction sought with a large enough effect; inconclusive means small, poorly fitted or top-dose-only effect, or another doubt; inactive means no such curve, though single readings can be large; an effect the other way counts as inactive or inconclusive. Potency means the concentration at half of the fitted maximal effect.

SMILES	FLuc counter	SMN2 splice up	Rab9 prom act	NPC1 promoter act	ELG1 genotoxic
Cc1ccc(Nc2n[nH]c(C)c2[N+](=O)[O-])cc1C	3.01µM*	11.2µM*	1.12µM*	1.58µM*	?
NC(=O)c1ccccc1NS(=O)(=O)c1cccs1	4.0%	.	-2.4%	-1.1%	-1.4%
COc1ccc(CNC(=O)Cc2csc3nc(-c4ccc(C)cc4)cn23)cc1	16.9µM*	.	.	.	.
Cc1ccccc1OCC(=O)OCC(=O)c1ccc(OCc2ccccc2)cc1	-12.0%	14.1µM*	?	?	?
Brc1ccc(C=Nc2ccc3c(c2)OCCOCCOCCO3)s1	10.7µM*	-1.0%	2.2%	0.5%	-0.5%
COc1ccc(CCNC(=O)CN2C(=O)COc3ccc(C)cc32)cc1OC	0.0%	-5.5%	.	.	.
c1ccc2cc(Sc3ncnc4c3oc3ccccc34)ccc2c1	16.9µM*	-21.5%	?	?	0.8%
Cc1cc(/C=N/NC(=O)C(O)(c2ccccc2)c2ccccc2)c(C)n1-c1cccc(C(=O)O)c1	-6.9%	.	0.7%	-0.1%	-1.2%
Cc1nnc(SCC(=O)c2cc(C)n(C3CC3)c2C)s1	12µM*	25.1µM*	2µM*	2.24µM*	?
N#C/C(=C\c1ccc(Cl)cc1)c1nc2ccccc2[nH]1	-18.3%	7.4%	.	.	.
COC(=O)[C@H]1O[C@@H](c2cc(OC)c(C)c(OC)c2OCc2ccccc2)[C@H](C)[C@@H]2O[C@]12C	.	1.1%	.	.	.
CC(=O)Oc1ccc(-c2nc(-c3cccnc3)no2)cc1	6.01µM*	?	?	3.55µM*	5.8µM*
O=C(CSc1ccc(F)cc1)Nc1ccc(Br)cc1	13.5µM*	?	2.82µM*	?	?
CC1=C(C(=O)Nc2cccnc2)C(c2cccc(Br)c2)n2nc(SCc3ccccc3)nc2N1 (stereo not drawn)	-0.1%	-0.7%	.	.	.
O=C(Nc1ccn(Cc2ccc(Cl)cc2)n1)c1ccccc1	10.7µM*	12.6µM*	3.55µM*	?	?
Cc1c(C(=O)N2CCc3ccccc3C2)sc2nc(-c3ccccc3)cn12	?	2.2%	-0.2%	-3.8%	-13.1%
O=C(O)CSCc1cn2cc(Cl)ccc2n1	-17.5%	18.5%	-5.2%	-2.4%	-4.7%
O=C(N/N=C/c1ccc(N2CCOCC2)s1)c1ccccc1Br	?	15.3%	26.1%	10.5%	4.7%
C/C(CC(=O)Nc1ccc([N+](=O)[O-])cc1)=N\NC(=O)c1ccccc1O	12µM*	.	-2.1%	2.5%	-0.9%
Cn1c(=O)oc2cc(S(=O)(=O)NC(Cc3ccccc3)C(=O)Nc3ccc(F)cc3)ccc21 (stereo not drawn)	0.3%	6.6%	.	.	.
Cc1ccc(-n2c(C)cc(C(=O)COC(=O)c3c(C)noc3C)c2C)cc1	3.38µM*	-4.7%	?	?	13.1%
CCc1nnc(NC(=O)CSc2nc3c([nH]c4ccccc43)c(=O)n2-c2ccc(F)cc2)s1	-0.2%	.	.	.	.
NC(=S)N/N=C/c1ccccc1OC(=O)c1cc2ccccc2oc1=O	21.3µM*	.	-19.4%	0.2%	8.1%
Cc1sc2ncnc(N3CCC(C(=O)Nc4nc(-c5cccs5)cs4)CC3)c2c1C	10.7µM*	.	-19.9%	-21.1%	1.1%
O=C(COc1ccccc1)Nc1nnc(-c2ccc(F)cc2)o1	-0.4%	.	-3.1%	-3.2%	-9.0%
SMILES	FLuc counter	SMN2 splice up	Rab9 prom act	NPC1 promoter act	ELG1 genotoxic
COc1cc(S(=O)(=O)N2CCN=C2c2ccccc2)ccc1F	1.0%	11.2µM*	-14.5%	-20.6%	1.9%
Nc1cc(=O)[nH]c(SCC(=O)Nc2ccccc2-c2ccccc2)n1	-1.1%	0.0%	11.7%	-5.6%	5.6%
Cc1ccccc1OCC(=O)OCC(=O)c1ccc(OC(=O)c2ccccc2)cc1	-0.4%	-5.7%	-1.9%	-0.6%	0.9%
C=CCn1cccc(C(=O)Nc2ccc(C)cc2)c1=O	10.7µM*	.	2.82µM*	4.47µM*	?
Cc1c(C(=O)NCCc2ccc(Cl)cc2)sc2nc3n(c(=O)c12)CCCC3	-7.9%	.	.	.	.
Oc1ccc(/C=N/Nc2cccc(Cl)n2)c(O)c1	5.36µM*	.	7.7%	?	?
Cc1ccc(C(=O)OC[C@H]2O[C@H](Cl)C[C@@H]2OC(=O)c2ccc(C)cc2)cc1	.	6.4%	.	.	.
FC(F)(F)c1ccc(NCc2ccccn2)nc1	16.9µM*	.	?	?	?
CC(=O)c1ccc(N/C=C\C(=O)c2ccc(C)cc2)cc1	1.9µM*	15.8µM*	3.98µM*	2.51µM*	8.2µM*
CCOc1ccc(-c2ccc(/C=C3/C(=N)N4C=CSC4=NC3=O)o2)c([N+](=O)[O-])c1	2.4%	-8.7%	-5.6%	-0.5%	?
CSc1nccc(-c2sc(SC)c(C#N)c2-c2ccccc2)n1	2.9%	.	3.2%	-2.8%	2.4%
CC(C)(C)NS(=O)(=O)c1ccc(N2C(=O)c3ccccc3C2=O)cc1	4.8%	-1.5%	2.0%	-5.4%	-0.6%
CCN(CC)c1ccc(NC(=O)c2cc(CN3CCCC3)on2)c(C)c1	7.3%	.	.	.	.
Cc1cc(C(=O)COC(=O)C2=NNC(=O)CC2)c(C)n1-c1ccccc1	1.9µM*	-4.4%	4.4%	-3.6%	4.4%
COc1cccc(NC(=O)N2CCN(c3cccc(C)c3C)CC2)c1	15.1µM*	1.6%	2.6%	17.8%	?
COc1ccc(/C=C2\Cc3ccccc3C2=O)cc1OC	3.38µM*	.	-1.6%	12.3%	16.4µM*
Cc1cccc(NC(=O)CCC(=O)N/N=C/c2ccco2)c1	0.7%	-4.6%[1.84 µM]	-0.3%	-2.0%	0.5%
O=C(NCC(c1cccnc1)N1CCc2ccccc2C1)c1ccc(F)c(F)c1 (stereo not drawn)	-1.1%	.	.	.	.
O=C(N/N=C/C=C/c1ccccc1)c1n[nH]c2c1CCC2	-5.0%	-4.8%	-1.6%	2.0%	?
CCOC(=O)C(C)Nc1ncnc2onc(C)c12 (stereo not drawn)	-0.3%	4.5%	.	.	.
CC(=O)NS(=O)(=O)c1ccc(N=NN2CCCCC2)cc1	1.6%	2.3%	1.5%	-1.8%	1.8%
CCC1CN(C(=O)N2CCC(C(=O)N3CCN(c4ccccc4)CC3)CC2)c2ccccc2O1 (stereo not drawn)	-14.0%	.	.	.	.
Cc1cccc(NC(=O)/C(C#N)=C/c2ccc(C)o2)c1	9.53µM*	12.6µM*	.	.	.
NC(=S)N/N=C/c1ccc(-c2cccc([N+](=O)[O-])c2)o1	?	-12.5%	3.1%	3.7%	-11.2%
O=C(N/N=C/c1cccc2ccccc12)c1ccccc1Cl	7.57µM*	.	2.7%	-2.3%	5.9%
C/C(=N\Nc1nc2ccc(Cl)cc2o1)c1ccccc1	16.9µM*	.	?	25.3%	3.7%
N/C(CS(=O)(=O)c1ccccn1)=N\OC(=O)c1ccccc1Cl	?	.	2.24µM*	2µM*	?
Nc1c(Cl)ncnc1N/N=C/c1ccccn1	?	-81.4%	0.6%	-0.4%	4.11µM*

Assay outcomes deposited in PubChem BioAssay by National Center for Advancing Translational Sciences (NCATS).
